Values without a mark were called inactive.
Tested on: Vero E6 infected with SARS-CoV-2
Experiment: inhibition of SARS-CoV-2 cytopathic effect; higher = more antiviral protection, active = above 15
Conditions: 48 h

Row | Structure (SMILES) | inhibition of SARS-CoV-2 cytopathic effect (1 nM) | inhibition of SARS-CoV-2 cytopathic effect (8.33 nM) | inhibition of SARS-CoV-2 cytopathic effect (100 nM) | inhibition of SARS-CoV-2 cytopathic effect (833.33 nM) | inhibition of SARS-CoV-2 cytopathic effect (10000 nM)
1 | CCCCCCCN(CC)CCC[C@@H](O)c1ccc(NS(C)(=O)=O)cc1 (racemic) [ibutilide] | -3.47% | -2.14% | -2.19% | 0.97% | -2.22%
2 | NC1(Cc2ccc(Cl)cc2)CCN(c2ncnc3[nH]ccc23)CC1 | -1.05% | 0.05% | -0.65% | 0.89% | -9.28%
3 | C=C(C)[C@@H]1CC=C(CO)CC1 [perillyl-alcohol] | 2.64% | -3.02% | 2.99% | 2.39% | -1.2%
4 | C[C@@H]([C@H](O)c1ccc(O)cc1)N1CCC(Cc2ccccc2)CC1 (racemic) [ifenprodil] | 2.09% | -0.2% | 0.52% | 0.72% | -6.19%
5 | O=C(CNC(=O)c1cccc(C(F)(F)F)c1)N[C@@H]1CCN(Cc2ccc(Cl)cc2)C1 [teijin-compound-1] | -1.08% | -0.19% | 0.66% | -1.99% | -4.88%
6 | COc1cc(OC)c(C(=O)CCCN2CCCC2)c(OC)c1 [buflomedil] | 1.62% | 0.64% | 4.02% | 3.26% | 1.28%
7 | N#CC(C#N)=Cc1ccc(O)c(O)c1 [tyrphostin-AG-18] | 2.32% | 2.46% | 0.83% | 0.73% | 0.85%
8 | CN1C(=O)CC[C@H]1c1cccnc1 [cotinine] | -0.33% | -1.5% | -0.09% | 0.39% | 0.17%
9 | O=C1COc2nccc(-c3ccccc3F)c2CN1Cc1cc(C(F)(F)F)cc(C(F)(F)F)c1 | -0.76% | -1.69% | -0.49% | -2.79% | -1.55%
10 | Nc1ccn([C@@H]2O[C@@](CO)(CCl)[C@@H](O)[C@H]2F)c(=O)n1 | 3.35% | 2.02% | -3.04% | -0.34% | 2.59%
11 | O=C(NCCO)c1cccc(-c2cc(Nc3ccc(OC(F)(F)F)cc3)ncn2)c1 | 0.82% | 1.06% | 2.91% | 3.22% | 0.55%
12 | CC1(C)NC(=O)N(c2ccc([N+](=O)[O-])c(C(F)(F)F)c2)C1=O [nilutamide] | 3.3% | 1.17% | 0.03% | -2.17% | 1.01%
13 | CCc1cc2c(s1)-n1c(C)nnc1CN=C2c1ccccc1Cl [etizolam] | 2.37% | 2.54% | -2.3% | 3.16% | 2.75%
14 | CC(=O)N1CC[N+](C)(C)CC1 [4-acetyl-1,1-dimethylpiperazinium] | 0.03% | -1.23% | 0.82% | 1.13% | 0.5%
15 | CCn1cc(C(=O)O)c(=O)c2cnc(N3CCNCC3)nc21 [pipemidic-acid] | 0.65% | 2.63% | 1.17% | -0.86% | 1.68%
16 | CC/C(=C(/c1ccc(OCCN(C)C)cc1)c1cccc(O)c1)c1ccccc1 [droloxifene] | 0.66% | -1.2% | 1.69% | 0.64% | 34.5% (active)
17 | Nc1ncnc2c1c(-c1cnc3[nH]ccc3c1)nn2C1CCCC1 | -1.07% | -0.16% | 0.41% | -3.88% | -16.5%
18 | OC(c1ccccc1)C1CCN(CCc2ccccc2)CC1 (stereo not given) | -0.21% | 1.17% | -0.64% | -0.54% | 0.25%
19 | NS(=O)(=O)c1ccc(-n2nc(C(F)(F)F)cc2-c2ccc(Cl)cc2)cc1 | 1.27% | 3.82% | -2.22% | -0.43% | -0.38%

From the supplement of paper PMC13380429
